According to PubChem BioAssay (Tox21):
Inconclusive results are not listed. Calls of active or inactive are those of the source. Unless noted, the call rests on the fitted dose curve; in most records, active means well fitted curve in the direction sought with a large enough effect in the repeat runs; inconclusive means weak or mixed curves; inactive means no such curve, though single readings can be large; an effect the other way counts as inactive or inconclusive.

What was measured:
[1] = A CellTox Green Cytotoxicity Assay to monitor cytotoxicity in HepG2 cells - 8 hour (AID 1224890); further: nearly all actives have a fitted effect of over 45% in size
How it was run: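 Real-time cytotoxicity: fluorescence of a cell-impermeant cyanine dye binding DNA of dead HepG2 cells, measured repeatedly (0–40 h) during compound exposure at 37 C. Cells seeded 600/well with reagent, dosed after 5 h.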

[2] = qHTS assay to identify small molecule antagonists of the estrogen receptor alpha (ER-alpha) signaling pathway using the BG1 cell line in the presence of 0.1 nM 17-beta-estradiol - cell viability counter screen (AID 1259241); further: nearly all actives have a fitted effect of over 40% in size
How it was run: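 Live-cell protease activity (CellTiter-Fluor fluorescence, 30 min) was read in the same wells after VM7Luc4E2 cells had been exposed to compounds with 0.1 nM 17beta-estradiol for 22 hr at 37C.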

[3] = qHTS assay to identify small molecule antagonists of the androgen receptor (AR) signaling pathway using the MDA cell line in the presence of 0.5 nM R1881 - cell viability counter screen (AID 1259242); further: nearly all actives have a fitted effect of over 45% in size
How it was run: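 Live-cell protease activity was measured by CellTiter-Fluor fluorescence after 30 min. Before that, MDA-kb2 MMTV-luciferase cells had 16 hr at 37C without CO2, exposed to test compounds and 0.5 nM R1881 final.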

[4] = target: Androgen receptor (Homo sapiens) (UniProt P10275); test: qHTS assay to identify small molecule antagonists of the androgen receptor (AR) signaling pathway using the MDA cell line in the presence of 0.5 nM R1881 (AID 1259243); further: nearly all actives have a fitted effect of over 50% in size
How it was run: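 Luminescent reporter readout (ONE-Glo, 30 min, room temperature) after 16 hr co-treatment of MDA-kb2 cells with test compounds and 0.5 nM R1881 final, at 37C without CO2. The MMTV-driven luciferase responds to both AR and GR.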

[5] = target: Estrogen receptor (Homo sapiens) (UniProt P03372); test: qHTS assay to identify small molecule antagonists of the estrogen receptor alpha (ER-alpha) signaling pathway using the BG1 cell line in the presence of 0.1 nM 17-beta-estradiol (AID 1259244); further: nearly all actives have a fitted effect of over 50% in size
How it was run: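 Luciferase luminescence (ONE-Glo, 30 min at room temperature) was read after 22 hr at 37C exposure to compounds plus 17beta-estradiol at 0.1 nM final. Cells were VM7Luc4E2 with endogenous ER-alpha and an ERE-driven luciferase, pre-cultured 5 days in hormone-depleted medium.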

[6] = qHTS assay to identify small molecule HDAC inhibitors (AID 1259364); further: top concentration of the series differs between compounds; nearly all actives have a fitted effect of over 45% in size
How it was run: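 Luminescence read after 30 min room-temperature HDAC-Glo incubation measures cellular class I/II HDAC activity. Compounds were applied for 2 hr at 37 C to HCT-116 wild-type cells seeded the day before.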

[7] = qHTS assay to identify small molecule HDAC inhibitors - cell viability counter screen (AID 1259365); further: series mostly up to about 92 µM; nearly all actives have a fitted effect of over 50% in size
How it was run: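 HCT-116 (wild type), 1,500 cells/well, overnight 37C/5% CO2; compound in DMSO 2hr; CellTiter-Glo 30min RT; luminescence read.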

[8] = qHTS assay to identify small molecule antagonists of the sonic hedgehog signaling (Shh) pathway - cell viability counter screen (AID 1259367); further: nearly all actives have a fitted effect of over 55% in size
How it was run: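 CellTiter-Fluor signal in conditioned medium-stimulated 3T3 Gli1-Luc cells, 23 hr compound exposure, 37C.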

[9] = qHTS assay to identify small molecule agonists of the sonic hedgehog signaling (Shh) pathway (AID 1259368; calls by dose curve;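 further: NIH/3T3-derived 3T3Gli1-Luc cells carrying a stable Gli1-driven firefly luciferase reporter; series mostly up to about 92 µM; nearly all actives have a fitted effect of over 15% in size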)
How it was run: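 Luminescence was read after 30 min at room temperature with luciferase reagent. Before that, 3T3Gli1-Luc cells (NIH/3T3 clone, stable Gli1-Luc reporter; 2,000/well) were exposed to compounds for 24 hr at 37C, 5% CO2, compounds being added 4 hr post-plating.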

[10] = qHTS assay to identify small molecule antagonists of the sonic hedgehog signaling (Shh) pathway (AID 1259369; calls by dose curve; further: nearly all actives have a fitted effect of over 45% in size; further: potency means the concentration at half of the fitted maximal effect)
How it was run: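 Antagonist mode: compound added to 3T3 Gli1-Luc cells followed by conditioned-medium stimulation, 24 h at 37 C, 5% CO2. Inhibition taken as loss of Gli1-driven luciferase luminescence.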

[11] = target: Estrogen receptor beta (Homo sapiens) (UniProt Q92731); test: qHTS assay to identify small molecule agonists of the estrogen receptor beta (ER-beta) signaling pathway (AID 1259377; active means well fitted activation curve with a large enough effect in the signal ratio in the repeat runs, not every such curve was filed as active; the % refers to the signal ratio; further: potency means the concentration at half of the fitted maximal effect)
How it was run: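 Beta-lactamase reporter readout: fluorescence of LiveBLAzer B/G FRET substrate after 2 h at room temperature, following 16 h compound treatment of ER-beta-UAS-bla HEK293T cells at 37C in 2% charcoal-stripped FBS medium.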

[12] = target: Estrogen receptor beta (Homo sapiens) (UniProt Q92731); test: qHTS assay to identify small molecule antagonists of the estrogen receptor beta (ER-beta) signaling pathway (AID 1259378; active means well fitted inhibition curve with a large enough effect in the signal ratio in the repeat runs, not every such curve was filed as active; the % refers to the signal ratio)
How it was run: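 Antagonist mode: compounds added to beta-lactamase reporter HEK293T ER-beta-UAS cells stimulated with E2 (1nM final), 16 hr at 37C. LiveBLAzer B/G FRET substrate, 2 hours room temperature, fluorescence read-out.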

[13] = qHTS assay to identify small molecule agonists of the androgen receptor (AR) signaling pathway in the presence of an antagonist - cell viability counter screen (AID 1259379);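 further: MDA-kb2 human breast cancer cells carrying an MMTV luciferase reporter; series mostly up to about 92 µM; nearly all actives have a fitted effect of over 25% in size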
How it was run: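 Cytotoxicity counter-screen run in the same wells as the nilutamide-challenged (3.0 µM final) AR agonist assay in MDA-kb2 cells. Compounds tested at 15 concentrations for 16 h, 37 °C without CO2; CellTiter-Fluor fluorescence read.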

[14] = qHTS assay to identify small molecule agonists of the estrogen receptor beta (ER-beta) signaling pathway - cell viability counter screen (AID 1259380); further: nearly all actives have a fitted effect of over 30% in size
How it was run: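 Cell viability counter screen: CellTiter-Glo luminescence (30 min, room temperature) measured in the same wells as the beta-lactamase readout, after 16 hr compound exposure at 37C of ER-beta-bla HEK293T cells in 2% charcoal-stripped FBS medium.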

[15] = target: Androgen receptor (Homo sapiens) (UniProt P10275); test: qHTS assay to identify small molecule agonists of the androgen receptor (AR) signaling pathway in the presence of an antagonist (AID 1259381; calls by dose curve; further: nearly all actives have a fitted effect of over 15% in size)
How it was run: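 Agonist-mode confirmation run against 3.0 uM final nilutamide: compounds titrated at 15 concentrations onto MDA-kb2 MMTV-luciferase reporter cells. Luminescence measured with ONE-Glo following 16 hr incubation, 37C, 0% CO2.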

[16] = qHTS assay to identify small molecule antagonists of the estrogen receptor beta (ER-beta) signaling pathway - cell viability counter screen (AID 1259382);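 further: HEK293T cells carrying ER-beta-UAS-bla reporter stimulated with estradiol; series mostly up to about 92 µM; nearly all actives have a fitted effect of over 55% in size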
How it was run: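 Cytotoxicity was measured in the same wells by CellTiter-Glo luminescence after 30 min at room temperature. Cells were ER-beta-bla HEK293T in charcoal-stripped serum, given compound together with 1 nM E2 and incubated 16 h at 37C.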

[17] = target: Estrogen receptor (Homo sapiens) (UniProt P03372); test: qHTS assay to identify small molecule agonists of the estrogen receptor alpha (ER-alpha) signaling pathway in the presence of an antagonist (AID 1259383; calls by dose curve; further: top concentration of the series differs between compounds; nearly all actives have a fitted effect of over 15% in size)
How it was run: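 Agonist-mode confirmation run in the presence of 10.0nM (final) ICI-182,780 antagonist. The reporter was ERE-driven luciferase in VM7Luc4E2 cells, grown in charcoal-stripped serum. Cells were exposed to 15-concentration compound series for 22hr, then ONE-Glo luminescence was read.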

[18] = qHTS assay to identify small molecule phospholipidosis (PLD) inducers (AID 1259344; active means well fitted curve in the direction sought with a large enough effect; an effect the other way counts as inactive or inconclusive)
How it was run: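 Accumulated phospholipid, stained red by LipidTOX during 24 h compound treatment of HepG2 cells at 37 C, is quantified from images as pit number and intensity, normalised per cell using Hoechst-stained nuclei.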

[19] = qHTS assay to identify small molecule agonists of the sonic hedgehog signaling (Shh) pathway - cell viability counter screen (AID 1259366); further: nearly all actives have a fitted effect of over 50% in size
How it was run: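 CellTiter-Fluor fluorescence read-out, 1 hr at 37C, added after 23hr compound exposure. Cells: 3T3 Gli1-Luc, an NIH/3T3 clone with stably integrated Gli1-Luc reporter, plated 4hr before compound.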

[20] = qHTS assay to identify small molecule agonists or antagonists of the thyroid stimulating hormone receptor (TSHR) signaling pathway - wild type cell line counter screen (AID 1259384; calls by dose curve)
How it was run: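 Counter screen in untransfected Hek293: compounds (15-point titration, triplicate) plus phosphodiesterase inhibitor Ro20-1724 added after 18 h plating; 30 min RT. Intracellular cAMP via competitive d2/cryptate immunoassay, 1 h incubation.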
On the % scale 0 is the no-effect control and ±100 the full control effect.

Androgen receptor (Homo sapiens), sequence (P10275 whole entry, looked up): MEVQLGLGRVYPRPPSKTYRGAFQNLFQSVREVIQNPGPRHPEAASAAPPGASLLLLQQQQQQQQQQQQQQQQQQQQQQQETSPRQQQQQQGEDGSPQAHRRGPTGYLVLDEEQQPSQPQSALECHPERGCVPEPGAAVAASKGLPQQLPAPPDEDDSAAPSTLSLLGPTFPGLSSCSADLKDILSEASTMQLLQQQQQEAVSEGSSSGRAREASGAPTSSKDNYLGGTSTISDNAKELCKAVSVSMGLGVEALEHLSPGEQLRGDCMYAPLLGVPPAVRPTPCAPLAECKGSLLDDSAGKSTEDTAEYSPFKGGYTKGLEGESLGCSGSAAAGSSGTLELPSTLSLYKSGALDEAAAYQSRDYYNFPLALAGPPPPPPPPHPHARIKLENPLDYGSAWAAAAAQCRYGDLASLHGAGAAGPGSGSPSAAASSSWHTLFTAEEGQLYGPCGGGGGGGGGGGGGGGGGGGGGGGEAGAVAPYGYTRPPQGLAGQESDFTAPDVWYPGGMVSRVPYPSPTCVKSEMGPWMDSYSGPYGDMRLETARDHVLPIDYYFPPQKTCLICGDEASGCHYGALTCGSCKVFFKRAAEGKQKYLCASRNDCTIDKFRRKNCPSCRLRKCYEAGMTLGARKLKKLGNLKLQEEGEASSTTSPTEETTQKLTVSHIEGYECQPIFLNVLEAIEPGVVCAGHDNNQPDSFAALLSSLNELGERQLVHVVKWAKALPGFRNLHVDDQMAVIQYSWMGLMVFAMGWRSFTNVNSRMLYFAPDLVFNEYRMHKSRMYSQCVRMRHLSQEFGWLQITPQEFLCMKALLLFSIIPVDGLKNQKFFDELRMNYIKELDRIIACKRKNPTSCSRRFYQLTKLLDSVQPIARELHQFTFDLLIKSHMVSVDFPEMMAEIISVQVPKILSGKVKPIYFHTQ
Estrogen receptor beta (Homo sapiens), sequence (Q92731 whole entry, looked up): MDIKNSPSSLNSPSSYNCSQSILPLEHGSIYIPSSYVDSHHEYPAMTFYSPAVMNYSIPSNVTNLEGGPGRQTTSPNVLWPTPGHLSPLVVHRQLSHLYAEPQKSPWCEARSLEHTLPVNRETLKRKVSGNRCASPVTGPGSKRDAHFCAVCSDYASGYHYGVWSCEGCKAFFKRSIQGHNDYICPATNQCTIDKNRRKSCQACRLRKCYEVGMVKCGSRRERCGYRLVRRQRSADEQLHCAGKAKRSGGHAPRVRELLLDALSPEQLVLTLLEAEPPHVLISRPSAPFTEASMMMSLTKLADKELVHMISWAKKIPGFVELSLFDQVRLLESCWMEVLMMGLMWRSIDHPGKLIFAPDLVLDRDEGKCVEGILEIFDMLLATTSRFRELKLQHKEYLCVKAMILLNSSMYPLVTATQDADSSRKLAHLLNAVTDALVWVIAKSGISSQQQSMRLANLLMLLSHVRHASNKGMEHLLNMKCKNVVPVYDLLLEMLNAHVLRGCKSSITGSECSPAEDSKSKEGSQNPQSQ
Estrogen receptor (Homo sapiens), sequence (P03372 whole entry, looked up): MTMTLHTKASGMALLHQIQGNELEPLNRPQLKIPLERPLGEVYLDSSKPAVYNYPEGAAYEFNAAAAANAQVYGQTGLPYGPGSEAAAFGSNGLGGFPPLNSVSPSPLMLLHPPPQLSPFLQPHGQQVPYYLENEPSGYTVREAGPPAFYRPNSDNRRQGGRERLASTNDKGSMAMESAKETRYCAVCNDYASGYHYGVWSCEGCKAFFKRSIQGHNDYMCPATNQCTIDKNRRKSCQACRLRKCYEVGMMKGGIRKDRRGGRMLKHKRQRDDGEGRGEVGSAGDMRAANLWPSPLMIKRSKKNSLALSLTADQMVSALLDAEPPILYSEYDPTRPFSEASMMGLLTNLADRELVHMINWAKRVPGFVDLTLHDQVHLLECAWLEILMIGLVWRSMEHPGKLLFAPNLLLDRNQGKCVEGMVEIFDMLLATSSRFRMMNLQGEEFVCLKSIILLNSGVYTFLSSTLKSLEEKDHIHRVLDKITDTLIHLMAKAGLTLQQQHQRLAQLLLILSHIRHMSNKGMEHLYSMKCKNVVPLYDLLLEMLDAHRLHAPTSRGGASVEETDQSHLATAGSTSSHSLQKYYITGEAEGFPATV

CCN(CC)C1CCCCC1
inactive: Potency [1] | outcome [2] | Potency [3] | Potency [4] | Potency [5] | Potency [6] | outcome [7] | Potency [8] | outcome [9] | Potency [10] | Potency [11] | outcome [12] | Potency [13] | Potency [14] | Potency [15] | Potency [16] | Potency [17]

CCOC(=O)c1ncn2c1CN(C)C(=O)c1c(I)cccc1-2
inactive: Potency [1] | outcome [2] | Potency [3] | Potency [5] | Potency [18] | Potency [6] | outcome [7] | Potency [19] | Potency [8] | outcome [9] | Potency [11] | outcome [12] | Potency [13] | Potency [14] | Potency [16] | Potency [17] | outcome [20]

CNC(=O)O/N=C(/CSC)C(C)(C)C
inactive: Potency [1] | outcome [2] | Potency [3] | Potency [4] | Potency [6] | outcome [7] | Potency [8] | outcome [9] | Potency [10] | Potency [13] | Potency [14] | Potency [15] | Potency [16] | Potency [17] | outcome [20]

CCNc1nc(Cl)nc(NC(C)(C)C)n1
active: Potency [10] 969 nM | Potency [11] 27.3 µM
inactive: Potency [1] | outcome [2] | Potency [3] | Potency [4] | Potency [5] | Potency [6] | outcome [7] | Potency [19] | Potency [8] | outcome [9] | outcome [12] | Potency [13] | Potency [14] | Potency [15] | Potency [16]

CC1N=C(N)OC1c1ccccc1 (stereo unspecified)
inactive: Potency [1] | outcome [2] | Potency [3] | Potency [5] | Potency [18] | Potency [6] | outcome [7] | Potency [19] | Potency [8] | outcome [9] | Potency [11] | Potency [13] | Potency [16] | Potency [17] | outcome [20]

CCN(CCO)CCn1c(Cc2ccccc2)nc2c1c(=O)n(C)c(=O)n2C
inactive: Potency [1] | outcome [2] | Potency [3] | Potency [5] | PLD induction [18] -2.9% [at 7.66 µM] | Potency [6] | outcome [7] | Potency [19] | Potency [8] | outcome [9] | Potency [10] | Potency [11] | outcome [12] | Potency [13] | Potency [14] | Potency [16] | Potency [17] | outcome [20]

CC(C)(N)Cc1ccc(Cl)cc1
inactive: Potency [1] | outcome [2] | Potency [3] | Potency [5] | Potency [18] | Potency [6] | outcome [7] | Potency [19] | Potency [8] | outcome [9] | Potency [10] | Potency [13] | Potency [14] | Potency [17] | outcome [20]

ClC(Cl)(Cl)Cl
inactive: Potency [1] | outcome [2] | Potency [3] | Potency [5] | Potency [18] | Potency [6] | outcome [7] | Potency [8] | outcome [9] | Potency [10] | Potency [11] | outcome [12] | Potency [13] | Potency [14] | Potency [16] | Potency [17] | outcome [20]
